PfHsp90 set2 – growth inhibition of yeast expressing Plasmodium Hsp90 | S. cerevisiae expressing PfHsp90, BacTiter-Glo ATP, 48 h; yeast lacking PDR1 and PDR3 efflux regulators | inhibition, % at 9.4 µM | hit rate 0.32% among 310,000 | AID 504621;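 active = every replicate shows inhibition above about 80%, whatever the replicate mean, limit read from the data; inconclusive = mean inhibition reaches the set limit but some replicate falls short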
SKKanGAS inh – blocks kanamycin growth of S. pyogenes SKKanGAS strain | BacTiter-Glo, 6 h | inhibition, % at 7.5 µM | hit rate 1.3% among 300,000 | AID 1662;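 active = mean replicate score, as percent of positive control median, at least 50; inconclusive = mean below 50 but one replicate at or above 50; inactive = mean and every replicate below 50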;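 note: strain carries kanamycin resistance gene driven by streptokinase promoter and grows in 40 µg/ml kanamycin; loss of luminescence reflects streptokinase promoter inhibition or plain growth inhibition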
tim10-1 inh – tim10-1 yeast growth inhibition. S. cerevisiae tim10-1 ts strain growth, BacTiter-Glo, 24 h. inhibition, % at 20 µM. hit rate 2.2% among 330,000;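 active = inhibition of at least 40%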;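 note: mutant grown at 25 °C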
NLRP3 yeast inh – inhibitors of NALP3 inflammasome in yeast | Yeast reconstituted NLRP3/ASC/caspase-1, beta-gal luminescence, 24 h | inhibition, % at 10 µM | hit rate 0.39% among 330,000;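 active = inhibition of 50% or more; inactive = inhibition below 50%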
tim23-1 inh – growth inhibitors of tim23-1 mutant yeast; S. cerevisiae tim23-1 growth, BacTiter-Glo luminescence, 24 h; inhibition, % at 20 µM; hit rate 1.3% among 330,000; AID 463212;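 active = growth inhibition of the mutant yeast at or above 50%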;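 note: temperature-sensitive mutant grown at 25 °C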
TIM10 inh – TIM10 yeast growth inhibition; S. cerevisiae TIM10 strain growth, BacTiter-Glo luminescence, 24 h; AID 463195; hit rate 1.4% among 330,000; inhibition, % at 10 µM;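 active = inhibition of 40% or more at the single tested concentration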;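 note: wild-type TIM10 isogenic control strain grown at permissive 25 °C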
Each line names hits and unclear results; the compound was inactive in the other large screens. This is a sample that favours compounds with a hit; in the whole collection about 4.6% have one here.

O=C1CCC(/C=C/c2ccccc2)=NN1Cc1ccc(Cl)c(Cl)c1	SKKanGAS inh 53.0
COc1cc2ccccc2nn1	none
CCN(c1ccccc1)S(=O)(=O)c1ccc(C(=O)Nc2nnc(-c3ccco3)o2)cc1	SKKanGAS inh 63.0 (no result: PfHsp90 set2)
COc1cccc(NCc2cc(=O)oc3cc(-c4ccccc4)c(O)cc23)c1	SKKanGAS inh 109.6
COc1ccccc1CN1CN(S(=O)(=O)c2ccccc2)c2nc3ccccc3nc21	SKKanGAS inh 50
CCCCN(CCCC)c1nc(-c2ccncc2)nc2ccccc12	SKKanGAS inh 97.0
CCC1CCCCN1S(=O)(=O)c1ccc(C(=O)Nc2nnc(C3CC3)o2)cc1 (configuration not stated)	SKKanGAS inh 60
COc1ccccc1C(=O)NC1CCN(C(=O)Nc2ccc(F)cc2)CC1	none
COc1ccc(-c2cc(C(F)(F)F)c3c(n2)sc2c(O)cc(=O)[nH]c23)c(OC)c1	SKKanGAS inh 55.1
COc1ccc(-c2nc3ccc(C)cn3c2NCc2ccc3c(c2)OCO3)cc1	none
COc1c(N2CCN(C(=S)NCc3ccccc3)C(C)C2)c(F)cc2c(=O)c(C(=O)O)cn(C3CC3)c12 (configuration not stated)	SKKanGAS inh 106.2
CC(=O)c1ccccc1NC(=O)CN1C(=O)NC2(CCCCCCC2)C1=O	none (no result: SKKanGAS inh, tim10-1 inh, NLRP3 yeast inh, tim23-1 inh, TIM10 inh)
Oc1cccc(-c2nc3ccc4ccccc4c3c3c2CCC3)c1	PfHsp90 set2 inconclusive, SKKanGAS inh 63
O=C(CSc1nnc2ccc(-c3ccc(Br)cc3)nn12)NCC1CCCO1 (configuration not stated)	none
CCOc1ccc(NC(=S)N=Nc2c(O)[nH]c3ccccc23)cc1	SKKanGAS inh 101
C=CCN1C(=O)/C(=C/c2ccc(OC(C)=O)c(OCC)c2[N+](=O)[O-])SC1=S	SKKanGAS inh 77 (no result: tim10-1 inh, NLRP3 yeast inh, tim23-1 inh, TIM10 inh)
Nc1c(S(=O)(=O)c2cccs2)c2nc3ccccc3nc2n1/N=C/c1cccc(O)c1	SKKanGAS inh 72.3
CC(=O)Nc1ccc2c(c1)nc(CCN1CCN(c3ccccn3)CC1)n2C	none
CCn1ncc(Br)c1C(=O)Nc1ccccc1C(F)(F)F	none
COc1ccc(-c2cc3ccccc3oc2=O)cc1NC(=O)c1ccc(Br)o1	none
C/C(=N\Nc1nc(C(C)(C)C)cs1)c1ccc(O)cc1	none
Cc1ccccc1NC(=S)N(Cc1cccs1)C1CCCC1	none
COc1ccc(NC(=O)CSc2nc(O)cc(=O)n2-c2ccc(OC)cc2)cc1	SKKanGAS inh 53.6
Cc1ccc(NC(=O)C2CCN(c3ncnc4sc(C)c(C)c34)CC2)cc1S(=O)(=O)N(C)C	none (no result: PfHsp90 set2)
Cc1[nH]n(-c2ncc(-c3ccc(Cl)cc3)s2)c(=O)c1C(c1ccc(Cl)cc1)C(C#N)C#N (configuration not stated)	SKKanGAS inh 97
N#C/C(=N\Nc1ccc(S(=O)(=O)N2CCCCCC2)cc1)C(N)=S	SKKanGAS inh 114
O=C(O)c1ccc(N/N=C/c2ccc(-c3cccc(Cl)c3)o2)cc1	PfHsp90 set2 104.4, SKKanGAS inh 70.5
COC(=O)c1cc(S(=O)(=O)n2nc(C)c(Br)c2C)c(Cl)cc1Cl	SKKanGAS inh 72.0
Cc1cc(Oc2ccc(C(C)(C)C)cc2)nc(N2CCOCC2)n1	none (no result: PfHsp90 set2)
O=C(Nc1ccc2c(c1)OCO2)c1ccc2c(c1)OCO2	none
N#Cc1ccccc1CN1C(=O)S/C(=C/c2cccn2-c2ccc(C(=O)O)cc2)C1=O	SKKanGAS inh 56.5
COc1cccc(OC)c1C(=O)N[C@@H]1C(=O)N2[C@@H]1SC(C)(C)[C@@H]2C(=O)O	none (no result: SKKanGAS inh, tim10-1 inh, NLRP3 yeast inh, tim23-1 inh, TIM10 inh)
CCOC(=O)CSc1nnc(-c2ccoc2C)n1-c1ccc(C)cc1	none
c1ccc(Cn2c[n+](Cc3ccccc3)cn2)cc1	none
COc1c(F)c(F)cc2c(=O)c(C(=O)O)cn(C3CC3)c12	none
COc1cc(C2C3=C(CC(C)(C)CC3=O)N(C)C3=C2C(=O)CC(C)(C)C3)cc(Br)c1O	none
CCC(C)n1ncn(-c2ccc(N3CCN(c4ccc(OCC5COC(Cn6cncn6)(c6ccc(Cl)cc6Cl)O5)cc4)CC3)cc2)c1=O (configuration not stated)	PfHsp90 set2 92.2
COC(=O)c1c(NC(NC(=O)C(C)C)C(Cl)(Cl)Cl)sc2c1CCCC2 (configuration not stated)	SKKanGAS inh 57.7
Oc1nc(Nc2ccc(Cl)cc2Cl)sc1/C=C1\C=Nc2ccccc21	SKKanGAS inh 115
COc1ccccc1CNC(=O)c1cccc(S(=O)(=O)N(C)c2ccccc2)c1	none (no result: SKKanGAS inh)
CCOc1ccc(NC(=O)CN2C(=O)NC(C)(c3ccc4c(c3)OCCCO4)C2=O)cc1OCC (configuration not stated)	none (no result: SKKanGAS inh, tim10-1 inh, NLRP3 yeast inh, tim23-1 inh, TIM10 inh)
CCCCCOc1ccc(/C=C/c2c([N+](=O)[O-])c(=O)n(C)c(=O)n2C)cc1	SKKanGAS inh 59.6
COC(=O)c1ccc(N2C(=O)CC(N3CCC(O)(c4ccc(Br)cc4)CC3)C2=O)cc1 (configuration not stated)	PfHsp90 set2 100
CC(C)N(CCCNC(=O)Cn1c(=O)c2cccn2c2ccc(F)cc21)Cc1ccccc1	none
COc1ccccc1OCCNC(=O)CSC(=S)N1CCCC1	none
CN(C)C(CNc1ccc([N+](=O)[O-])cc1C#N)c1ccccc1 (configuration not stated)	none
COc1ccc2nc(-n3c(C)ccc3C)sc2c1	SKKanGAS inh 54.4
COc1cc(OC)cc(C(=O)NCCCCc2ccccc2)c1	none
C/C=N\NC(=O)COc1cc(C)ccc1C	none
O=C(c1cc(-c2ccc(Br)cc2)nc2ccccc12)N1CCN(c2ccccc2O)CC1	SKKanGAS inh 58.7
O=C(N/N=C\c1c(O)ccc2ccccc12)c1ccc(Cn2cccn2)o1	SKKanGAS inh 108.2
O=C(COC(=O)c1cc([N+](=O)[O-])ccc1N1CCOCC1)Nc1ccc(Cl)cc1	none
Cc1onc(-c2ccccc2)c1C(=O)OCCOc1ccccc1F	none
CCOC(=O)c1ccc(NC(=O)c2nc[nH]c2C(=O)N[C@@H](CC(C)C)C(=O)OCc2ccccc2)cc1	SKKanGAS inh 63
Cc1[nH]n(-c2ccccc2)c(=O)c1/C=N\NC(=O)C1COc2ccccc2O1 (configuration not stated)	SKKanGAS inh 65

Screens deposited in PubChem by several laboratories.
